Where “and” joins values, the source holds several entries; their conditions need not be identical. Identical values can stand only once.
These compounds were tested on Plasmodium falciparum (assay: GSK_TCMDC: Inhibition of Plasmodium falciparum 3D7 in whole red blood cells, using parasite LDH activity as an index of growth. Test compounds present at 2uM).
Assay type: functional

**Q.** For `COc1ccc2nccc([C@@H](O)CN3CCC(NCc4nc5c(cc4Cl)SCC(=O)N5)C(F)C3)c2c1.Cl` (some centres not stated), which Inhibition is on record?
**A.** 94% and 99%

**Q.** `Cc1c2c(nn1-c1ccccc1)C(c1ccccc1)N(c1ccccc1)C2=O` (configuration not stated) was tested. Which Inhibition did it give?
**A.** 92%

**Q.** For `CC(=O)Nc1ccc(C(=O)NC2CCN(c3ccnc4cc(Cl)ccc34)CC2)cc1.O=C(O)C(F)(F)F`, which Inhibition is on record?
**A.** 100%

**Q.** Which Inhibition does the source give for `CN(C(=O)c1ccccc1)C1c2cc(C#N)ccc2OC(C)(C)C1O` (configuration not stated) here?
**A.** 97%

**Q.** With `CCOc1cc(CC)ccc1C1CCN(CCCCNC(=O)c2ccc(NC(=O)c3ccc(Cl)cc3)cc2)CC1.Cl` as the compound, how does the Inhibition read?
**A.** 100%

**Q.** How did the Inhibition turn out when `COc1ccccc1CN1CCC(NC(=O)c2ccc(-c3cccc(Cl)c3)s2)CC1.O=C(O)C(F)(F)F` was run?
**A.** 84%

**Q.** For `Cc1cc(NC(=O)c2cccs2)ccc1OC1CCN(Cc2ccccc2)CC1.O=C(O)C(F)(F)F`, which Inhibition is on record?
**A.** 95%

**Q.** Which Inhibition does the source give for `CCCCCCNC(=O)c1nn(CCN2CCC(N3CCCC3)CC2)cc1-c1ccc(Cl)c(Cl)c1` here?
**A.** 100%

**Q.** Which Inhibition does the source give for `Cc1cc2[nH]c(-c3ccc(C(=O)NCCCN4CCN(c5cccc(Cl)c5)CC4)s3)nc2cc1Cl` here?
**A.** 100%

**Q.** How did the Inhibition turn out when `CN1CCN(c2ccc(-c3cccc(NC(=O)c4ccc5ccccc5c4)c3)nn2)CC1` was run?
**A.** 94%

**Q.** Which Inhibition does the source give for `C[C@@H](N/C(=N\c1ccc(-c2ccccc2)cc1)Nc1ccc(C#N)cc1O)c1ccc(Br)cc1` here?
**A.** 99%

**Q.** For `COc1ccc(CCn2c(=N)c(C(=O)NCc3ccccc3)cc3c(=O)n4cccc(C)c4nc32)cc1`, which Inhibition is on record?
**A.** 100%

**Q.** With `Cc1cccc(CN2CCC(Oc3ccc(NC(=O)c4cccs4)cc3Cl)CC2)n1.O=C(O)C(F)(F)F` as the compound, how does the Inhibition read?
**A.** 86%

**Q.** Which Inhibition does the source give for `C#CCCC(=O)Nc1cccc(-c2cccc(-c3nc4cccc(C)c4[nH]3)c2)c1` here?
**A.** 97%

**Q.** With `CCCC1(NC[C@@H](O)[C@H](Cc2ccccc2)NC(=O)c2cc(NCC)cc(N3CCCCS3(=O)=O)c2)CCCCC1.Cl` as the compound, how does the Inhibition read?
**A.** 100%

**Q.** With `CC(=O)Oc1cc(C(=O)Nc2ccc(Cl)cc2)cc2ccccc12` as the compound, how does the Inhibition read?
**A.** 88%

**Q.** Which Inhibition does the source give for `CCc1nc2ccc(C(=O)OC)nc2n1Cc1ccc2oc(-c3ccccc3N)c(Br)c2c1` here?
**A.** 93%

**Q.** With `CC(=O)Nc1ccc(C#Cc2ccc(-c3c(C)[nH]c(C)c(Cl)c3=O)cc2)cc1` as the compound, how does the Inhibition read?
**A.** 90%

**Q.** Which Inhibition does the source give for `Br.CCc1c(CCNCCCCCCNCCc2ccc(Br)cc2)ccc(O)c1O` here?
**A.** 95%

**Q.** For `CCc1cn(C)c2c(N3CCCC3=O)cc(C(=O)N[C@@H](Cc3ccccc3)[C@H](O)CNC3CCCCC3)cc12`, which Inhibition is on record?
**A.** 97%

**Q.** Which Inhibition does the source give for `Cc1nc2nc(N)nc(N)c2c(C)c1Cc1cccc(F)c1.Cl` here?
**A.** 96%

**Q.** `c1ccc(CNc2nc(NCCN3CCCCC3)nc3ccccc23)cc1` was tested. Which Inhibition did it give?
**A.** 87%

**Q.** For `O=[N+]([O-])c1ccc(C2=NN(S(=O)(=O)c3c(Cl)cc(Cl)cc3Cl)CCCC2)cc1`, which Inhibition is on record?
**A.** 99%

**Q.** Which Inhibition does the source give for `COc1ccc2c(-c3ccccc3)noc2c1` here?
**A.** 98%

**Q.** With `CCN(CCCN1CCCCC1)c1cc(C)nc(Nc2ccc(C)c(Cl)c2)n1.O=C(O)C(F)(F)F` as the compound, how does the Inhibition read?
**A.** 100%

**Q.** With `CC1=C(C(=O)OC(C)C)C(c2ccccc2Cl)C2=C(CC(c3ccccc3)CC2=O)N1` (configuration not stated) as the compound, how does the Inhibition read?
**A.** 93%

**Q.** Which Inhibition does the source give for `O=C(Cc1c[nH]cn1)Nc1cccc(-c2ccc(-c3nc4cc(F)ccc4[nH]3)cc2)c1` here?
**A.** 100%

These compounds were tested on Plasmodium falciparum (assay: GSK_TCMDC: Inhibition of Plasmodium falciparum Dd2 in whole red blood cells, using parasite LDH activity as an index of growth. Test compounds present at 2uM).
Assay type: functional

**Q.** `CCOc1cc[nH]c(=O)n1` was tested. Which Inhibition did it give?
**A.** 95%

**Q.** Which Inhibition does the source give for `Cc1cc(C(=O)Nc2ccc3c(c2)CCN3C2CCN(Cc3csc4ccccc34)C2)no1` (configuration not stated) here?
**A.** 96%

**Q.** How did the Inhibition turn out when `CCC(=O)Oc1ccc(NC(=O)c2cccc(OC)c2)cc1` was run?
**A.** 3%

**Q.** Which Inhibition does the source give for `COc1cccc(-c2csc(C(=O)NC3CCCCN(Cc4ccc(C(C)(C)C)cc4)C3)c2)c1.O=C(O)C(F)(F)F` (configuration not stated) here?
**A.** 66%

**Q.** With `O=C(c1ccc(-c2cccc(-c3nc4cc(C(F)(F)F)ccc4[nH]3)c2)cc1)N1CCCCC1CN1CCC(O)C1` (configuration not stated) as the compound, how does the Inhibition read?
**A.** 98%

**Q.** For `O=C(NCCCN1CCOCC1)c1cccc(Nc2nccc(Nc3ccc(Oc4ccccc4)cc3)n2)c1`, which Inhibition is on record?
**A.** 22%

**Q.** With `Cc1nc(O)c2c(ccc3ccc(CNc4ccc(C(=O)N[C@@H](CCC(=O)O)C(=O)O)c(F)c4)cc32)n1` as the compound, how does the Inhibition read?
**A.** 96%

**Q.** Which Inhibition does the source give for `O=C(Nc1nc2cc(S(=O)(=O)NCCc3ccc(F)cc3)ccc2n1CCCn1ccnc1)c1ccc(Cl)cc1.O=C(O)C(F)(F)F` here?
**A.** 55%

**Q.** Which Inhibition does the source give for `CC(C)n1ncc2c(C(=O)N3CCCc4ccccc43)cc(-c3ccccc3)nc21` here?
**A.** 82%

**Q.** `CCOc1cc2ncnc(Nc3ccc(OCc4ccccc4F)c(Cl)c3)c2cc1OCC.Cl` was tested. Which Inhibition did it give?
**A.** 74%

**Q.** For `CCOC(=O)c1cccc(NC(=O)Nc2cccc(-c3ncc(OCCCN)c4c3nc(-c3nonc3N)n4CC)c2)c1.O=C(O)C(F)(F)F`, which Inhibition is on record?
**A.** 98%

**Q.** Which Inhibition does the source give for `CCOc1cccc(C2c3c(oc4ccccc4c3=O)C(=O)N2CCN(CC)CC)c1` (configuration not stated) here?
**A.** 66%

**Q.** `O=[N+]([O-])c1ccc2nc(Nc3cccc(C(F)(F)F)c3)c(Nc3cccc(C(F)(F)F)c3)nc2c1` was tested. Which Inhibition did it give?
**A.** 99%

**Q.** For `COc1ccc2nccc([C@@H](O)CN3CCC(NCc4nc5c(cc4Cl)SCC(=O)N5)C(F)C3)c2c1.Cl` (some centres not stated), which Inhibition is on record?
**A.** 94% and 100%

**Q.** How did the Inhibition turn out when `Cc1c2c(nn1-c1ccccc1)C(c1ccccc1)N(c1ccccc1)C2=O` (configuration not stated) was run?
**A.** 96%

**Q.** With `CC(=O)Nc1ccc(C(=O)NC2CCN(c3ccnc4cc(Cl)ccc34)CC2)cc1.O=C(O)C(F)(F)F` as the compound, how does the Inhibition read?
**A.** 99%

**Q.** For `CN(C(=O)c1ccccc1)C1c2cc(C#N)ccc2OC(C)(C)C1O` (configuration not stated), which Inhibition is on record?
**A.** 4%

**Q.** With `CCOc1cc(CC)ccc1C1CCN(CCCCNC(=O)c2ccc(NC(=O)c3ccc(Cl)cc3)cc2)CC1.Cl` as the compound, how does the Inhibition read?
**A.** 58%

**Q.** How did the Inhibition turn out when `COc1ccccc1CN1CCC(NC(=O)c2ccc(-c3cccc(Cl)c3)s2)CC1.O=C(O)C(F)(F)F` was run?
**A.** 9%

**Q.** How did the Inhibition turn out when `Cc1cc(NC(=O)c2cccs2)ccc1OC1CCN(Cc2ccccc2)CC1.O=C(O)C(F)(F)F` was run?
**A.** 91%

**Q.** Which Inhibition does the source give for `CCCCCCNC(=O)c1nn(CCN2CCC(N3CCCC3)CC2)cc1-c1ccc(Cl)c(Cl)c1` here?
**A.** 33%

**Q.** Which Inhibition does the source give for `Cc1cc2[nH]c(-c3ccc(C(=O)NCCCN4CCN(c5cccc(Cl)c5)CC4)s3)nc2cc1Cl` here?
**A.** 93%

**Q.** With `CN1CCN(c2ccc(-c3cccc(NC(=O)c4ccc5ccccc5c4)c3)nn2)CC1` as the compound, how does the Inhibition read?
**A.** 26%

**Q.** How did the Inhibition turn out when `C[C@@H](N/C(=N\c1ccc(-c2ccccc2)cc1)Nc1ccc(C#N)cc1O)c1ccc(Br)cc1` was run?
**A.** 95%

**Q.** `COc1ccc(CCn2c(=N)c(C(=O)NCc3ccccc3)cc3c(=O)n4cccc(C)c4nc32)cc1` was tested. Which Inhibition did it give?
**A.** 37%

**Q.** How did the Inhibition turn out when `Cc1cccc(CN2CCC(Oc3ccc(NC(=O)c4cccs4)cc3Cl)CC2)n1.O=C(O)C(F)(F)F` was run?
**A.** 88%

**Q.** `C#CCCC(=O)Nc1cccc(-c2cccc(-c3nc4cccc(C)c4[nH]3)c2)c1` was tested. Which Inhibition did it give?
**A.** 29%

**Q.** For `CCCC1(NC[C@@H](O)[C@H](Cc2ccccc2)NC(=O)c2cc(NCC)cc(N3CCCCS3(=O)=O)c2)CCCCC1.Cl`, which Inhibition is on record?
**A.** 98%

**Q.** With `CC(=O)Oc1cc(C(=O)Nc2ccc(Cl)cc2)cc2ccccc12` as the compound, how does the Inhibition read?
**A.** 47%

**Q.** `CCc1nc2ccc(C(=O)OC)nc2n1Cc1ccc2oc(-c3ccccc3N)c(Br)c2c1` was tested. Which Inhibition did it give?
**A.** 75%

**Q.** With `CC(=O)Nc1ccc(C#Cc2ccc(-c3c(C)[nH]c(C)c(Cl)c3=O)cc2)cc1` as the compound, how does the Inhibition read?
**A.** 78%

**Q.** For `Br.CCc1c(CCNCCCCCCNCCc2ccc(Br)cc2)ccc(O)c1O`, which Inhibition is on record?
**A.** 1%

**Q.** With `CCc1cn(C)c2c(N3CCCC3=O)cc(C(=O)N[C@@H](Cc3ccccc3)[C@H](O)CNC3CCCCC3)cc12` as the compound, how does the Inhibition read?
**A.** 98%

**Q.** `Cc1nc2nc(N)nc(N)c2c(C)c1Cc1cccc(F)c1.Cl` was tested. Which Inhibition did it give?
**A.** 1%

**Q.** How did the Inhibition turn out when `c1ccc(CNc2nc(NCCN3CCCCC3)nc3ccccc23)cc1` was run?
**A.** 8%

**Q.** With `O=[N+]([O-])c1ccc(C2=NN(S(=O)(=O)c3c(Cl)cc(Cl)cc3Cl)CCCC2)cc1` as the compound, how does the Inhibition read?
**A.** 98%

**Q.** How did the Inhibition turn out when `COc1ccc2c(-c3ccccc3)noc2c1` was run?
**A.** 34%

**Q.** Which Inhibition does the source give for `CCN(CCCN1CCCCC1)c1cc(C)nc(Nc2ccc(C)c(Cl)c2)n1.O=C(O)C(F)(F)F` here?
**A.** 100%

**Q.** For `CC1=C(C(=O)OC(C)C)C(c2ccccc2Cl)C2=C(CC(c3ccccc3)CC2=O)N1` (configuration not stated), which Inhibition is on record?
**A.** 84%

**Q.** Which Inhibition does the source give for `O=C(Cc1c[nH]cn1)Nc1cccc(-c2ccc(-c3nc4cc(F)ccc4[nH]3)cc2)c1` here?
**A.** 84%

From ChEMBL document CHEMBL1157539, “Thousands of chemical starting points for antimalarial lead identification” (Nature, 2010)
